NOD2 RIPK2 PPI: blocks binding of human NOD2 to RIPK2 | O43353 | CHO BLA complementation NOD2-RIPK2, CCF4 ratio | inhibition, % at 4.98 µM | actives 0.38% (n = 360,000); in the data active = inhibition above about 21%;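 also: 0% = vehicle only and 100% = reference blocker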
Target sequence (O43353 whole entry, looked up): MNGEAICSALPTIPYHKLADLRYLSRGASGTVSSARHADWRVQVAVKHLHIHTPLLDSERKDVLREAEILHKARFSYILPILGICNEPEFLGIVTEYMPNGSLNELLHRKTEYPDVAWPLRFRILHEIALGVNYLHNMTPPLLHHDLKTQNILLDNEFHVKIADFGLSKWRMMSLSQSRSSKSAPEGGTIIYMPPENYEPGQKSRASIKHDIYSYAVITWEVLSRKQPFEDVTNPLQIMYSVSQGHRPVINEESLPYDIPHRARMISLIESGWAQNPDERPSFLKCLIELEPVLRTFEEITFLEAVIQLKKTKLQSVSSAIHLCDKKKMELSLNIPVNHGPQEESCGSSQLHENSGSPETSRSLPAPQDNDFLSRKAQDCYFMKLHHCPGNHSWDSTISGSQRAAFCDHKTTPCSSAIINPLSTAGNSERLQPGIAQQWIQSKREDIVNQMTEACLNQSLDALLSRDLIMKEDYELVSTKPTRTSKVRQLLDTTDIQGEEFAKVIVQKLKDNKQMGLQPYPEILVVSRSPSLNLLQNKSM
TLR9-MyD88 block: inhibitors of human TLR9-MyD88 binding. CHO BLA complementation TLR9-MyD88, CCF4 FRET ratio. inhibition, % at 4.98 µM. actives 0.21% (n = 340,000);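 active = inhibition above the mean over all tested compounds plus 3 SD, cut at about 21% in these data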;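 also: 0% = DMSO only wells and 100% = clavulanate BLA inhibitor control wells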
ANO1 activ: activates or potentiates the mouse TMEM16A chloride channel; Q8BHY3; HEK293 TMEM16A/YFP-H148Q/I152L, iodide quench fluorescence; active compounds read low; B-score at 10 µM; actives 0.3% (n = 340,000); AID 623877;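 active = fluorescence-ratio B-score plate-corrected deviation score at least 3 library SD below zero, with starting fluorescence score within 5 deviations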;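 also: channel opened by trigger with iodide after compound preincubation; score built on the fluorescence ratio of max minus min over baseline; more negative score means more quench and so TMEM16A activation or potentiation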
ANO1 block: mouse TMEM16A channel inhibition, primary screen | normalized B-score (activity score, 25-100; higher = stronger inhibition) at 10 µM | AID 588511 | Q8BHY3 | HEK293 TMEM16A/YFP iodide influx fluorescence, ionomycin | actives 1.2% (n = 310,000);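 active = ratio plate-corrected score three or more library SD toward inhibition, starting fluorescence score within five deviations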;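 also: score derived from kinetic fluorescence span divided by baseline fluorescence per well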
GRK2 inh: blocks RNA aptamer binding to human GRK2; P25098; bead flow cytometry, FAM-aptamer displacement from GRK2; inhibition of aptamer binding, % at 10 µM; actives 0.59% (n = 330,000); AID 488847;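 active = inhibition of aptamer binding above 40%, roughly 3 SD of noise, on plates passing a quality check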;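 also: median bead fluorescence of bound FAM aptamer so fluorescent compounds give negative values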
TLR4-MyD88 BLA: inhibitors of human TLR4-MyD88 binding; O00206+Q99836; HeLa CL3-4 TLR4/MyD88 BLA complementation, FRET ratio; inhibition, % at 8.4 µM; actives 0.18% (n = 200,000); AID 861; in the data active = inhibition above about 25%;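 also: 0% = vehicle and 100% = reference inhibitor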
TLR4 MyD88 cnf: TLR4-MyD88 interaction inhibition confirmed | shares compounds with TLR4-MyD88 BLA | HeLa CL3-4 BLA complementation, CCF4 FRET ratio | inhibition, % at 8.4 µM | actives 50% (n = 350) | AID 941;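 active = mean inhibition across three repeat runs above about 25% carried over from the earlier screen, limit read from the data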;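 also: plate controls were DMSO only for no effect and clavulanic acid blocking BLA at full dose for full effect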
BLA inhibitor ct: inhibits beta-lactamase activity, counter-screen to TLR4-MyD88 binding inhibitors | actives 63% (n = 350) | inhibition, % at 8.4 µM | shares compounds with TLR4-MyD88 BLA | HeLa BLA reporter, CCF4 FRET ratio;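 active = mean inhibition over three repeats above about 26% taken from the earlier screen, limit read from the data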;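 also: HeLa cells stably expressing beta-lactamase reporter as counterscreen for TLR4-MyD88 inhibitors; 0% = DMSO and 100% = clavulanic acid full inhibition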
TLR9-MyD88 conf: TLR9-MyD88 interaction inhibition, confirmation. inhibition, % at 4.98 µM. actives 51% (n = 680). CHO TLR9/MyD88 BLA complementation, CCF4 FRET ratio. shares compounds with TLR9-MyD88 block. AID 540250;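 active = mean inhibition across three repeats above about 21% taken from the earlier screen, limit read from the data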;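 also: blue over green emission ratio reports constitutive TLR9 MyD88 association via BLA complementation; 0% = DMSO vehicle wells and 100% = clavulanate BLA inhibitor wells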
BLA counter-1: counter-screen for TLR9-MyD88 inhibitors: non-selective beta-lactamase inhibitors; shares compounds with TLR9-MyD88 block; CHO-BLA cells, CCF4 FRET ratio, BLA reporter; inhibition, % at 4.98 µM; actives 7% (n = 680);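 active = mean inhibition above a 50% cutoff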;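 also: counterscreen of TLR9-MyD88 hits on CMV-driven BLA in CHO-K1 cells; 0% = DMSO alone and 100% = clavulanate blocking BLA; higher means less blue over green ratio so more BLA blockade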
TLR9 CHO tox: CHO cell toxicity counter-screen for TLR9-MyD88 inhibitors; actives 39% (n = 680); inhibition, % at 4.98 µM; TLR9-MyD88 CHO cells cytotoxicity, luminescence; shares compounds with TLR9-MyD88 block; in the data active = inhibition above about 11%
TMEM16A reconf: reconfirmed blocker of mouse TMEM16A calcium-activated chloride channel; actives 39% (n = 2,300); HEK293 TMEM16A/YFP-H148Q, iodide quench fluorescence; ionomycin added to raise cell calcium; shares compounds with ANO1 block; inhibition, % at 10 µM; AID 652189;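 active = mean duplicate percent inhibition, scaled so buffer wells are 0 and the reference blocker 100, over three buffer SD above buffer mean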
HEK293 Ca mobil: alters calcium mobilization in TMEM16A HEK293 cells, counter-screen. TMEM16A/YFP HEK293, Fluo4 calcium mobilization. actives 2% (n = 2,300). calcium response (% of ionomycin), % at 10 µM. shares compounds with ANO1 block. AID 652231;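 active = duplicate-averaged calcium signal over 20% of the ionomycin maximum, relative to buffer baseline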;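 also: each well's signal is peak minus trough fluorescence divided by its pre-addition baseline; 0% = buffer wells and 100% = ionomycin wells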
Parental YFP cnt: parental YFP-HEK293 iodide quench counter-screen activity; shares compounds with ANO1 block; ionomycin; YFP ratio F(max-min)/F0 at 10 µM; 2,300 tested, under 10 active;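 active = yellow fluorescent protein signal ratio exceeding the buffer control mean by over 5 SD of those controls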;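 also: ratio is mean of duplicate wells from kinetic YFP trace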
ClC-1 rat inh: blocks the rat ClC-1 voltage-dependent chloride channel; shares compounds with ANO1 block; CHO ClC-1-YFP, iodide influx fluorescence quench; iodide control reads 0, buffer control 100; ratio percent, % at 10 µM; 2,300 tested, under 10 active;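 active = duplicate-mean ratio percent above the mean of iodide-only control wells, which defines zero, plus 5 of their SD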;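 also: higher percent means stronger block of ClC-1 iodide influx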
NOD2-RIPK2 conf: NOD2-RIPK2 interaction inhibition confirmed | AID 624370 | actives 70% (n = 1,200) | inhibition, % at 4.98 µM | shares compounds with NOD2 RIPK2 PPI | CHO cells, NOD2-RIPK2 BLA complementation, CCF4 FRET;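 active = mean inhibition across replicates above a set limit taken from the earlier primary screen, cut at about 21% in these data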;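 also: 0% = DMSO-only wells and the high end = clavulanate BLA-blocked wells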
BLA counter-2: counter-screen for NOD2-RIPK2 interaction inhibitors: BLA reporter. shares compounds with NOD2 RIPK2 PPI. CHO BLA reporter, CCF4 FRET ratio, counterscreen. inhibition, % at 4.98 µM. actives 57% (n = 1,200). AID 624371;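 active = mean inhibition above the low-control mean inhibition plus three low-control SD, cut at about 11% in these data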;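 also: 0% = DMSO only wells and 100% = clavulanate high control wells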
* marks the source's active call; other numbers are inactive results; i = inactive; · = not tested or not shown. This is a sample that favours compounds with a hit; in the whole collection about 2.2% have one here.

SMILES | NOD2 RIPK2 PPI | TLR9-MyD88 block | ANO1 activ | ANO1 block | GRK2 inh | TLR4-MyD88 BLA | TLR4 MyD88 cnf | BLA inhibitor ct | TLR9-MyD88 conf | BLA counter-1 | TLR9 CHO tox | TMEM16A reconf | HEK293 Ca mobil | Parental YFP cnt | ClC-1 rat inh | NOD2-RIPK2 conf | BLA counter-2
Cc1ccc(-n2ncc(Br)c(Br)c2=O)cc1 | 31.6* | 23.9* | i | · | · | 27.3* | 21.9 | 7.6 | 27.0* | 17.6 | 101.1* | · | · | · | · | 45.1* | 8.4
Cc1ccccc1-c1cc2nc(NCc3ccccc3F)n(C)c(=O)c2s1 | -10.4 | · | · | · | · | · | · | · | · | · | · | · | · | · | · | · | ·
O=S(=O)(c1ccc(Br)c2nsnc12)N1CCOCC1 | 56.1* | 27.5* | i | i | 4.0 | 56.5* | 54.2* | 75.8* | 14.2 | 8.6 | 13.6* | · | · | · | · | 54.1* | 20.1*
O=[N+]([O-])c1ccc(-c2nc(-c3cccs3)c(-c3cccs3)[nH]2)cc1 | 32.9* | 30.5* | i | i | 0.0 | 28.0* | 23.2 | 48.8* | 17.4 | 20.0 | 3.6 | 20.5%* | i | -1.02 | 3.0 | 36.0* | 37.2*
Cc1ccc(C(=O)OCn2ncc(Cl)c(Cl)c2=O)cc1 | 66.2* | 29.7* | i | i | 0.0 | 54.5* | 62.4* | 17.8 | 27.1* | 26.0 | 98.4* | · | · | · | · | 85.0* | 7.8
O=C(OCCN1C(=O)c2cccc3c(N4CCOCC4)ccc(c23)C1=O)c1ccccc1Cl | 53.5* | 39.9* | i | i | 3.0 | 41.1* | 46.2* | 64.7* | · | · | · | · | · | · | · | 54.0* | 59.7*
CC1(C)CC(=O)C2=C(C1)OC1=C(C(=O)CC(C)(C)C1)C2c1ccc(O)cc1O | 66.8* | 14.7 | i | i | 0.0 | 33.5* | 24.4 | -7.5 | · | · | · | i | i | -0.582 | -4.5 | 78.6* | -1.6
Cn1c(-c2c(N)n(C3CCCC3)c3nc4ccccc4nc23)nc2ccccc21 | 28.7* | 39.6* | i | i | 0.0 | 68.1* | 68.6* | 95.8* | · | · | · | · | · | · | · | 78.4* | 83.1*
